Measurements taken from PubChem BioAssay (NCATS).
Results filed as inconclusive are left out. Active and inactive are the calls of the source. Calls come from the whole dose curve; as a rule, active = well fitted curve in the direction sought with a large enough effect; inconclusive = small, poorly fitted or top-dose-only effect, or another doubt; inactive = no such curve, though single readings can be large; an effect the other way counts as inactive or inconclusive.

Tests used:
HACAT = experiment: qHTS assay to identify novel small-molecules to repurpose for Merkel cell carcinoma treatment (AID 1296009); details: MCC and control cell lines, CellTiter-Glo viability, 72 h; at 44.8 µM (top of the series) unless noted; note: nearly all actives have a fitted effect of over 60% in size
How it was run: (§1)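 After compound transfer in DMSO, plates were kept 72 hr at 37 degree celsius. Luminescent ATP signal from CellTiter-Glo served as viability measure, normalized against DMSO and no-cell controls.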

NIH3T3 = experiment: as above; details: MCC and control cell lines, CellTiter-Glo viability, 72 h; at 44.8 µM (top of the series) unless noted
How it was run: as §1

C33A = experiment: Primary qHTS to identify gynecologic anti-cancer compounds using libraries of approved drugs and bioactive compounds (AID 1345084); details: Gynecologic cancer cell panel viability, ATPlite luminescence, 48 h; series mostly up to 57.5 µM; note: % is set by controls: 0 for no effect and ±100 for the full control effect; nearly all actives have a fitted effect of over 55% in size
How it was run: (§2)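 Cells, 1,000 per well, plated 16 h, then exposed 48 h at 37 C to compounds. Viability by ATPlite luminescence after 15 min at room temperature.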

CASKI = experiment: as above; details: Gynecologic cancer cell panel viability, ATPlite luminescence, 48 h; series mostly up to 57.5 µM
How it was run: as §2

Es-2 = experiment: as above; details: Gynecologic cancer cell panel viability, ATPlite luminescence, 48 h; series mostly up to 57.5 µM
How it was run: as §2

HeLa = experiment: as above; details: Gynecologic cancer cell panel viability, ATPlite luminescence, 48 h; series mostly up to 57.5 µM
How it was run: as §2

Hek293T = experiment: as above; details: Gynecologic cancer cell panel viability, ATPlite luminescence, 48 h, control line for the selectivity index; series mostly up to 57.5 µM
How it was run: as §2

JEG-3 = experiment: as above; details: Gynecologic cancer cell panel viability, ATPlite luminescence, 48 h; series mostly up to 57.5 µM
How it was run: as §2

CAOV3 = experiment: as above; details: Gynecologic cancer cell panel viability, ATPlite luminescence, 48 h; series mostly up to 57.5 µM
How it was run: as §2

C=C(C(=O)O)C1CC(OC(=O)CC(C)CC)C2(C)CCCC(=C)C2C1 (stereo not given)
inactive: outcome (HACAT) | outcome (NIH3T3) | Potency (C33A) | outcome (CASKI) | Potency (Es-2) | Potency (HeLa) | Potency (Hek293T) | Potency (JEG-3)

Cc1ccc(-n2nc(C(C)(C)C)cc2NC(=O)Nc2cc(COc3cccnc3)[nH]n2)cc1
inactive: outcome (HACAT) | outcome (NIH3T3) | Potency (CAOV3) | outcome (CASKI) | Potency (Es-2) | Potency (HeLa) | Potency (Hek293T) | Potency (JEG-3)

N#Cc1cccc(-c2c[nH]c3ncnc(N4CCOCC4)c23)c1
inactive: outcome (HACAT) | outcome (NIH3T3) | Potency (CAOV3) | outcome (CASKI) | Potency (Es-2) | Potency (HeLa) | Potency (Hek293T) | Potency (JEG-3)

CCC(C)/C=C(C)/C=C/C1=CC2=C(Cl)C(=O)C(C)(O)C(=O)C2(O)C(OC)O1 (stereo not given)
inactive: outcome (HACAT) inactive [at 17.4 µM] | outcome (NIH3T3) inactive [at 17.4 µM] | Potency (C33A) | outcome (CASKI) | Potency (HeLa) | Potency (Hek293T) | Potency (JEG-3)

CC(C)/C=C1/NC(=O)C(C(C)C)n2c1nc1c(O)cccc1c2=O (stereo not given)
inactive: outcome (HACAT) | Potency (C33A) | Potency (CAOV3) | outcome (CASKI) | Potency (Es-2) | Potency (HeLa) | Potency (Hek293T) | Potency (JEG-3)

CC1CC(=O)[C@]2(O)C(C(=O)OCCc3ccc(O)cc3)=CO[C@@H](O[C@@H]3O[C@H](CO)[C@@H](O)[C@H](O)[C@H]3O)[C@H]12 (stereo not given in full)
inactive: outcome (HACAT) inactive [at 17.4 µM] | Potency (C33A) | Potency (CAOV3) | outcome (CASKI) | Potency (Es-2) | Potency (HeLa) | Potency (Hek293T) | Potency (JEG-3)

Cc1cc(C(=O)N2Cc3cnn(C)c3Nc3ccccc32)ccc1CNC(=O)N1CCN(Cc2cc(O)cc(O)c2)CC1
inactive: outcome (HACAT) | Potency (C33A) | Potency (CAOV3) | outcome (CASKI) | Potency (Es-2) | Potency (HeLa) | Potency (Hek293T) | Potency (JEG-3)

CC1(C)CC=C(C#Cc2ccccc2)c2cc(/C=C/c3ccc(C(=O)O)cc3)ccc21
inactive: outcome (HACAT) | Potency (C33A) | Potency (CAOV3) | outcome (CASKI) | Potency (Es-2) | Potency (HeLa) | Potency (Hek293T) | Potency (JEG-3)

CC1C(O)C(O)C2C(C(=O)OCCc3ccc(O)cc3)=COC(O[C@@H]3O[C@H](CO)[C@@H](O)[C@H](O)[C@H]3O)C12 (stereo not given in full)
inactive: outcome (HACAT) inactive [at 17.4 µM] | Potency (C33A) | Potency (CAOV3) | outcome (CASKI) | Potency (Es-2) | Potency (HeLa) | Potency (Hek293T) | Potency (JEG-3)

CS(=O)(=O)c1ccccc1N1CCN(c2nc3c(c(=O)[nH]2)CSCC3)CC1
inactive: outcome (HACAT) | Potency (C33A) | Potency (CAOV3) | outcome (CASKI) | Potency (Es-2) | Potency (HeLa) | Potency (Hek293T) | Potency (JEG-3)

C=C1CCC[C@]2(C)CC[C@@](O)(C(=C)C(=O)O)C[C@@H]12
inactive: outcome (HACAT) | Potency (C33A) | Potency (CAOV3) | outcome (CASKI) | Potency (Es-2) | Potency (HeLa) | Potency (Hek293T) | Potency (JEG-3)

O=C(OC1C=C(CO)C2C(OC3OC(CO)C(O)C(O)C3O)OC=CC12O)c1ccc(O)cc1 (stereo not given)
inactive: outcome (HACAT) inactive [at 17.4 µM] | Potency (C33A) | Potency (CAOV3) | outcome (CASKI) | Potency (Es-2) | Potency (HeLa) | Potency (Hek293T) | Potency (JEG-3)

C=CCc1cc(OC)c(OC(C)C(O)c2ccc(O)c(OC)c2)c(OC)c1 (stereo not given)
inactive: outcome (HACAT) | Potency (C33A) | Potency (CAOV3) | outcome (CASKI) | Potency (Es-2) | Potency (HeLa) | Potency (Hek293T) | Potency (JEG-3)

COc1ccccc1Oc1c(NS(=O)(=O)c2ccc(C)cn2)nc(-c2ccncc2)nc1OC
inactive: outcome (HACAT) | Potency (C33A) | Potency (CAOV3) | outcome (CASKI) | Potency (Es-2) | Potency (HeLa) | Potency (Hek293T) | Potency (JEG-3)

NC(=O)NCCCC(NC(=O)Cc1ccccc1)C(=O)O (stereo not given)
inactive: outcome (HACAT) | Potency (C33A) | Potency (CAOV3) | outcome (CASKI) | Potency (Es-2) | Potency (HeLa) | Potency (Hek293T) | Potency (JEG-3)

C[C@@H]1O[C@@H](OC2C(CO)OC(OCC3OC(OC(=O)[C@]45CCC(C)(C)CC4C4=CCC6[C@@]7(C)CC[C@@H](O)[C@](C)(C(=O)O)C7CC[C@@]6(C)[C@]4(C)CC5)C(O)C(O)C3O)C(O)C2O)[C@H](O)[C@H](O)[C@H]1O (stereo not given in full)
inactive: outcome (HACAT) inactive [at 9.27 µM] | activity change, negative = cytotoxicity (C33A) 1.71% [at 11.6 µM] | activity change, negative = cytotoxicity (CAOV3) 16.7% [at 11.6 µM] | activity change, negative = cytotoxicity (CASKI) -0.233% [at 11.6 µM] | activity change, negative = cytotoxicity (Es-2) -9.93% [at 11.6 µM] | activity change, negative = cytotoxicity (HeLa) 4.67% [at 11.6 µM] | activity change, negative = cytotoxicity (Hek293T) 5.6% [at 11.6 µM] | activity change, negative = cytotoxicity (JEG-3) 7.96% [at 11.6 µM]

CC(O)C/C=C/C=C/C(=O)OC1C=C2COC(=O)C2(O)C2(C)CCCC(C)(C)C12 (stereo not given)
inactive: outcome (HACAT) | Potency (C33A) | Potency (CAOV3) | outcome (CASKI) | Potency (Es-2) | Potency (HeLa) | Potency (Hek293T) | Potency (JEG-3)

C=C1CC2C(C)(CCC(=O)O)C(C(C)(C)O)CCC2(C)C2(C(=O)OC)C(=O)C(C)(O)C(=O)C12C (stereo not given)
inactive: outcome (HACAT) inactive [at 17.4 µM] | Potency (C33A) | Potency (CAOV3) | outcome (CASKI) | Potency (Es-2) | Potency (HeLa) | Potency (Hek293T) | Potency (JEG-3)

CC(C)[C@](O)(c1ccc2cc(OC(F)F)c(OC(F)F)cc2c1)c1cn[nH]n1
inactive: outcome (HACAT) | Potency (C33A) | Potency (CAOV3) | outcome (CASKI) | Potency (Es-2) | Potency (HeLa) | Potency (Hek293T) | Potency (JEG-3)

C[C@@H]1O[C@@H](O[C@H]2[C@H](O)[C@@H](O)[C@H](OC[C@H]3O[C@@H](OC(=O)[C@]45CCC(C)(C)C[C@H]4C4=CCC6[C@@]7(C)C[C@@H](O)[C@H](O)[C@@](C)(CO)C7[C@H](O)C[C@@]6(C)[C@]4(C)CC5)[C@H](O)[C@@H](O)[C@@H]3O)O[C@@H]2CO)[C@H](O)[C@H](O)[C@H]1O (stereo not given in full)
inactive: outcome (HACAT) inactive [at 9.27 µM] | activity change, negative = cytotoxicity (C33A) 15% [at 11.6 µM] | activity change, negative = cytotoxicity (CAOV3) -8.06% [at 11.6 µM] | activity change, negative = cytotoxicity (CASKI) -1.59% [at 11.6 µM] | activity change, negative = cytotoxicity (Es-2) -1.56% [at 11.6 µM] | activity change, negative = cytotoxicity (HeLa) 13.5% [at 11.6 µM] | activity change, negative = cytotoxicity (Hek293T) -2.97% [at 11.6 µM] | activity change, negative = cytotoxicity (JEG-3) -6.46% [at 11.6 µM]

COc1cc(C(O)C2COC(c3ccc(OC4OC(CO)C(O)C(O)C4O)c(OC)c3)C2CO)ccc1O (stereo not given)
inactive: outcome (HACAT) inactive [at 17.4 µM] | Potency (C33A) | Potency (CAOV3) | outcome (CASKI) | Potency (Es-2) | Potency (HeLa) | Potency (Hek293T) | Potency (JEG-3)

CC(=O)O[C@@H]1C[C@@H](C)[C@](O)(CCC2=CC(=O)OC2)[C@@]2(C)CCCC(C)(C)C12 (stereo not given in full)
inactive: outcome (HACAT) | Potency (C33A) | Potency (CAOV3) | outcome (CASKI) | Potency (Es-2) | Potency (HeLa) | Potency (Hek293T) | Potency (JEG-3)

CC(=O)OCC1OC(OC2COC(OC3COC(OC4C(OC5C(CO)OC(OC6CCC7(C)C(CCC8(C)C7CC=C7C9CC(C)(C)CCC9(C(=O)OC9OC(CO)C(O)C(O)C9OC9OCC(OC%10OCC(O)(CO)C%10O)C(O)C9O)C(O)CC78C)C6(C)C)C(O)C5O)OCC(O)C4O)C(O)C3O)C(O)C2O)C(OC(=O)/C=C/c2ccccc2)C(O)C1OC(C)=O (stereo not given)
inactive: outcome (HACAT) inactive [at 4.96 µM] | activity change, negative = cytotoxicity (C33A) 6.07% [at 6.55 µM] | activity change, negative = cytotoxicity (CAOV3) -0.975% [at 6.55 µM] | activity change, negative = cytotoxicity (CASKI) 5.64% [at 6.55 µM] | activity change, negative = cytotoxicity (Es-2) -4.41% [at 6.55 µM] | activity change, negative = cytotoxicity (HeLa) 6.46% [at 6.55 µM] | activity change, negative = cytotoxicity (Hek293T) 3.2% [at 6.55 µM] | activity change, negative = cytotoxicity (JEG-3) -2.72% [at 6.55 µM]

NC1Nc2ccccc2C1(N)CC1NC(=O)C(Cc2ccccc2)NC(=O)C(Cc2ccccc2)NC1=O (stereo not given)
inactive: outcome (HACAT) inactive [at 17.4 µM] | Potency (C33A) | Potency (CAOV3) | outcome (CASKI) | Potency (Es-2) | Potency (HeLa) | Potency (Hek293T) | Potency (JEG-3)

C[C@@H]1O[C@@H](OC[C@H]2O[C@@H](OCc3ccccc3)[C@H](O)[C@@H](O)[C@@H]2O)[C@H](O)[C@H](O)[C@H]1O
inactive: outcome (HACAT) inactive [at 17.4 µM] | Potency (C33A) | Potency (CAOV3) | outcome (CASKI) | Potency (Es-2) | Potency (HeLa) | Potency (Hek293T) | Potency (JEG-3)

OC[C@H]1O[C@@H](OCCc2ccccc2)[C@H](O)[C@@H](O)[C@@H]1O
inactive: outcome (HACAT) | Potency (C33A) | Potency (CAOV3) | outcome (CASKI) | Potency (Es-2) | Potency (HeLa) | Potency (Hek293T) | Potency (JEG-3)

COC(=O)C1=CO[C@@H](O[C@@H]2O[C@H](CO)[C@@H](O)[C@H](O)[C@H]2O)C2C1CC(O)C2C (stereo not given in full)
inactive: outcome (HACAT) | Potency (C33A) | Potency (CAOV3) | outcome (CASKI) | Potency (Es-2) | Potency (HeLa) | Potency (Hek293T) | Potency (JEG-3)
